# IL-1B inflam inh: inhibitors of inflammasome signaling (IL-1 beta secretion) | THP-1 LPS/ATP IL-1B secretion, AlphaLISA, 16 h; stronger effect = lower value | activity change, % at 57.5 µM | 360,000 tested, 4.7% active | AID 743279; in the data active = activity change below about -50%; inconclusive = mostly about -30% to -49%; also: % is scaled to controls: 0 for no effect and ±100 for the full control effect
#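 THP-1 cells pretreated 1 hr with compounds (up to 57.5 uM final), then stimulated with LPS (250 ng/mL final) plus ATP (1.25 mM final); secreted IL-1B measured by AlphaLISA after 16 hr, decreased signal indicating inhibition.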
# PINK1 modulator: PINK1 expression modulation. PINK1 immunofluorescence, high-content cytometry, 24 h. Potency, µM (series often up to 76.6 µM), without a hit: at the top dose activation (PINK1 increase), usual class: activators. 410,000 tested, 0.2% active; active = well fitted activation curve with a large enough effect; inconclusive = small, poorly fitted or top-dose-only effect; cell line not stated here; also: potency is read from the fitted curve at half-maximal effect; % of control where 0% means no effect; nearly all actives have a fitted effect of over 65% in size
#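 Stable cell line treated 24 h with compounds at 5 concentrations (CCCP controls), then fixed and immunostained for PINK1 plus nuclear and cell stains; PINK1 immunofluorescence quantified by laser-scanning microplate cytometry.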
# ATXN viability: reduces viability in counter-screen for ATXN expression inhibitors; S2 cells (HEK-293 line with an ATXN2-luciferase reporter) viability, CellTiter-Fluor protease fluorescence, 24 h; Potency, µM (highest dose often 56.7 µM), actives largely listed as cytotoxic; 400,000 tested, 0.49% active; also: potency is read from the fitted curve at half-maximal effect; nearly all actives have a fitted effect of over 40% in size
# ATXN2 expr inh: ATXN2 expression inhibition; HEK-293 ATXN2-luciferase reporter, luminescence, 24 h; Potency, µM (top dose mostly 57 µM), for the others: at the highest dose activity change, negative = inhibition, usual class: inhibitors; 360,000 tested, 0.72% active; AID 1745845; also: potency is read from the fitted curve at half-maximal effect; % is scaled to controls: 0 for no effect and ±100 for the full control effect; nearly all actives have a fitted effect of over 55% in size
#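 ATXN2-luciferase reporter cells (luciferase flanked by upstream and downstream ATXN2 gene portions) were treated 24 h at 37 °C with compounds at up to 57 uM. SteadyGlo luminescence gave expression; GF-AFC fluorescence gave viability.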
# SW480 rerep: DNA re-replication induction in SW480 cells; SW480 DNA re-replication, Hoechst DNA content imaging, 48 h; Potency, µM (doses to about 46.1 µM), without a hit: top-dose re-replication activation, most hits filed as activators; 340,000 tested, 1.8% active; also: potency is read from the fitted curve at half-maximal effect; % of control where 0% means no effect; nearly all actives have a fitted effect of over 55% in size
#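 Per well, 250 cells were exposed to pinned compound for 48 hr. Nuclear DNA was visualised with Hoechst (40 min, 37 C) and total object intensity recorded by fluorescence scanning.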
# MCF10A rerep: DNA re-replication induction in MCF 10a cells | MCF 10A DNA re-replication, Hoechst nuclear intensity, 48 h | Potency, µM (titrated, usually from 46.1 µM), without a hit: at the highest dose activity, positive = re-replication, usual class: activators | 350,000 tested, 2.9% active | AID 624296; also: potency is read from the fitted curve at half-maximal effect; % of control where 0% means no effect; nearly all actives have a fitted effect of over 50% in size
# The depositor's hits bear a star; i = inactive; ? = inconclusive; / = not tested or not shown; [ ] = another dose, or the depositor's remark. In the library only some 7.1% were active in any assay of this set; here they are far more common. Unless noted, calls follow the shape of the dose curve; as a rule, active = well fitted curve in the direction sought with a large enough effect; inconclusive = small, poorly fitted or top-dose-only effect, or another doubt; inactive = no such curve, though single readings can be large; an effect the other way counts as inactive or inconclusive.
SMILES,IL-1B inflam inh,PINK1 modulator,ATXN viability,ATXN2 expr inh,SW480 rerep,MCF10A rerep
Cc1ccccc1NC(=O)c1ccc(F)c(S(=O)(=O)N(C)C2CCCCC2)c1,/,0%,/,/,/,/
COc1ccc([N+](=O)[O-])cc1NC(=O)COC(=O)c1ccccc1C(=O)c1ccccc1,-52*,-1%,i,0%,0%,14%
CC(=O)c1ccc(C(=O)Nc2nnc(-c3ccc(Cl)cc3)o2)cc1,44,1%,i,?,?,13%
Nc1nc2ccccc2n1CCOc1ccccc1Cl,-80*,-1%,?,-25%,9%,?
CCc1ccccc1NC(=O)CSc1nc2c(oc3ccccc32)c(=O)n1-c1ccccc1,/,0%,i,0%,/,/
O=C(c1ccccc1)c1ccc2cc(O)ccc2c1,-54*,6%,/,4%,?,-3%
CCn1c(-c2ccccc2F)nc2cc(C(=O)NC(c3ccccn3)C(F)(F)F)cc(NC(C)=O)c21 (centres undefined),/,1%,i,/,/,/
COc1ccc(N2CCN(C(CNC(=O)C(=O)NCc3cccnc3)c3cccnc3)CC2)cc1 (centres undefined),/,4%,i,10%,/,/
COc1ccc(CC(=O)NCCc2ccc(S(N)(=O)=O)cc2)cc1,-6,0%,i,3%,4%,-1%
Cc1ccc(-n2c(SCC(=O)N/N=C/c3c(C)nn(-c4ccccc4)c3C)nc3ccccc3c2=O)cc1,6,2%,?,-23%,-3%,18%
O=C(O)Cc1ccc2c(c1)C(=O)c1ccccc1CO2,/,/,i,11%,/,/
COc1ccccc1-c1cc(C(F)(F)F)nc(S(=O)(=O)CCCC(=O)N2CCCCC2C)n1 (centres undefined),-97*,-1%,/,?,?,4µM*
C=Cc1ccc(CSc2nc(-c3ccc(OC)cc3)nc3c2Cc2c(CO)cnc(C)c2O3)cc1,/,0%,i,13%,/,/
Cc1cc(C)cc(NS(=O)(=O)c2ccc(NC(=O)c3ccccc3C(=O)O)cc2)c1,0,0%,i,1%,-21%,?
COc1ccc(CCNC(=O)C2CCN(S(C)(=O)=O)CC2)cc1OC,-6,0%[38.3 µM],?,3%,2%,13%
O=C(CCN1C(=O)/C(=C/c2ccccc2)SC1=S)N1CCCCCC1,-101*,0%,?,?,?,?
COc1ccc(C)cc1NC(=O)CN1C(=O)COc2ccc(S(=O)(=O)N3CCCCCC3)cc21,-54*,1%,?,-15%,-11%,0%
O=C1C(N2CCOCC2)=C(n2nnc3ccccc32)C(=O)c2ccccc21,-78*,2%,20µM*,22µM*,?,?
COc1ccnc2[nH]cc(C(=O)C(=O)N3CCN(C(=O)c4ccccc4)C[C@@H]3C)c12,/,/,/,-1%,/,/
N#CC1=C(N)Oc2cc(N)ccc2C1c1cccnc1 (centres undefined),16,7%,i,12%,?,?
COc1ccc(C(N)c2csc(Nc3cc(Oc4ccccc4)ncn3)n2)cc1 (centres undefined),-85*,5%,?,?,/,/
CSc1ncccc1C(=O)N1CCN(S(=O)(=O)c2cc(C)ccc2C)CC1,-5,-1%,i,1%,3%,7%
O=S(=O)(c1ccc(Cl)c(NC(=S)N/N=C/c2ccc(O)cc2)c1)N1CCOCC1,-20,11%,?,?,18µM*,?
Cc1nn(C)cc1CN1CCCC(C(=O)c2ccc(-c3ccccc3)cc2)C1 (centres undefined),-91*,1%,i,-14%[11.3 µM],5%,3%
COc1ccc2nc(C)cc(NCc3cccc(C(F)(F)F)c3)c2c1,-96*,0%,i,?,23µM*,21µM*
SMILES,IL-1B inflam inh,PINK1 modulator,ATXN viability,ATXN2 expr inh,SW480 rerep,MCF10A rerep
CCN(CC)CCCCNc1ncc2cc(-c3cc(OC)cc(OC)c3)c(NC(=O)NC(C)(C)C)nc2n1,0,-1%,8.9µM*,?,?,?
CC(=O)Nc1cc(N=Cc2ccc(O)cc2O)c(Cl)cc1Cl,-102*,7%,?,-3%,?,21µM*
Cc1cccn2c(=O)c(C(=O)NCc3cccc(F)c3)cnc12,/,1%,i,-4%,/,/
COc1ccc(N(C(=O)CCl)C(C(=O)NC2CCCCC2)c2cccnc2)cc1 (centres undefined),-102*,-2%,8.9µM*,14µM*,?,18µM*
Cc1ccc2cccc(OCc3cccc([N+](=O)[O-])c3)c2n1,-51*,5%,i,-3%,-5%,5%
COc1ccccc1-c1nnc(C2CCN(C(=O)c3cccc(C)c3)CC2)o1,/,1%,i,3%,/,/
COc1ccc(-c2csc(NC(=O)C3CSC4(C)CCC(=O)N34)n2)c(OC)c1 (centres undefined),-71*,3%,i,-3%,13%,15%
Cc1ccc(-c2cc3cccc[n+]3cc2-c2ccc(C)cc2)cc1,-88*,?,?,-39%,-11%,?
Cc1ccc(NC(=O)Cn2c(=O)n(CCC(=O)N3CCc4ccccc4C3)c(=O)c3ccccc32)c(C)c1,/,3%,i,5%,/,/
O=C(Oc1c(Cl)cc(Cl)c2cccnc12)c1cccs1,48,-1%,?,?,?,6.5µM*
Cc1ccc(CC(=O)NCc2ccc(Cl)cc2)cc1,33,11%,?,/,0.92µM*,7.3µM*
CSc1ccc(/C=C/c2ccc3cccc(O)c3n2)cc1,20,11%,/,46%,23%,21µM*
CCN(CC)c1ccc2c(c1)OC(N)=C(C#N)C2c1cccnc1 (centres undefined),-101*,3%,i,-6%,0.18µM*,?
Cc1c(CCOC(=O)CC23CC4CC(CC(C4)C2)C3)sc[n+]1CC(=O)c1ccccc1,?,-2%,/,-58%,-12%,?
O=C(/C=C\NCC(=O)c1ccccc1)c1ccc2ccccc2c1,-54*,1%,i,21%,-6%,?
CN1C(c2ccc(F)cc2)=CS/C1=C(\C#N)c1nnc2n1-c1ccccc1SC2,-79*,/,i,-24%,-4%,12µM*
CC[C@]12c3[nH]c4cc(-c5ccco5)ccc4c3CCN1C(=O)[C@@H](CC(=O)NC/C=C(\C)CCC=C(C)C)C[C@@H]2C(=O)N1CCN(C(=O)c2ccco2)CC1,?,2%,i,?,1%,?
CCC(C)(C)n1nnnc1C(c1cc2ccc(C)cc2[nH]c1=O)N(Cc1cccnc1)Cc1ccco1 (centres undefined),-69*,/,?,-10%,?,?
Nc1ccccc1N=Cc1ccc(-c2cccc(Cl)c2)o1,-82*,?,i,0%,?,?
COc1cc(=O)n2c(c1C(=O)N(C)Cc1nonc1C)CCN(Cc1cccc(Cl)c1)CC2,/,1%,i,/,/,/
NC(=O)Nc1cc(-c2ccc(CN3CCOCC3)cc2)sc1C(N)=O,/,/,/,27%,/,/

# Bioassay records deposited in PubChem BioAssay by National Center for Advancing Translational Sciences (NCATS).
